High-throughput results from PubChem.
TGFb inhibitor: qHTS for Inhibitors of TGF-b. actives 1.2% (n = 410,000). Potency, µM (doses to about 46.1 µM), most hits filed as inhibitors. HepG2 CAGA-GFP TGF-b/SMAD3 reporter, GFP fluorescence, 18 h; TGF-beta stimulated, 500 pg/mL final; also: nearly all actives have a fitted effect of over 65% in size
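HEPG2 CAGA-GFP reporter cells (1000/well, DMEM with 1% FBS) received compounds, then recombinant TGF-beta at 500 pg/mL final for 18 hours at 37 degrees C. Per-cell GFP summed per well was normalised to unstimulated and stimulated DMSO controls before curve fitting.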
GLP1R ag: qHTS of GLP-1 Receptor Agonists; Glucagon-like peptide 1 receptor (Homo sapiens), P43220; HEK293 GLP-1R CRE-luciferase, luminescence, 4-6 h; cells express a hypersensitive GLP-1R form; Potency, µM (doses to about 45.6 µM), hits mostly activators; actives 0.007% (n = 380,000); AID 624172, 2012
Target sequence (P43220 whole entry, looked up): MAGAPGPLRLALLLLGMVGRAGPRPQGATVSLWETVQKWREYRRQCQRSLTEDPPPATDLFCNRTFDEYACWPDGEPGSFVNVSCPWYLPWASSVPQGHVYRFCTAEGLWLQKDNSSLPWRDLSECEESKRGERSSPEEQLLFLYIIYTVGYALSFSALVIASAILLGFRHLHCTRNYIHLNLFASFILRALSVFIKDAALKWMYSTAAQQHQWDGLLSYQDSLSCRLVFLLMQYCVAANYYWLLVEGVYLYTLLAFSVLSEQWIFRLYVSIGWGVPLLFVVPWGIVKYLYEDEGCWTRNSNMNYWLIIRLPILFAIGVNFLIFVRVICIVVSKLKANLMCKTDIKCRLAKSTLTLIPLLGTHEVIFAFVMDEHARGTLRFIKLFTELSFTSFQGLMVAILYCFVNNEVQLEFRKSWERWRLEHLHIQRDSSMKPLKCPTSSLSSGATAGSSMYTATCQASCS
HepG2 tox-1: qHTS for Inhibitors of TGF-b: Cytotox Counterscreen; actives 0.76% (n = 410,000); AID 588856, 2011; Potency, µM (titrated, usually from 46.1 µM), usual class: cytotoxic; HepG2 CAGA-GFP viability, ATP luminescence, 18 h
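HepG2 CAGA-GFP cells (1000/well, DMEM with 1% FBS) received compound, then TGF-beta at 500 pg/mL final, and were incubated 18 hours at 37 degrees C. Viability was read by CellTiter-Glo luminescence. Media-only wells were set as complete cell-killing and DMSO as no toxicity.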
S2 tox: Viability Counterscreen for Primary qHTS for Inhibitors of ATXN expression; S2 cells (HEK-293 line with an ATXN2-luciferase reporter) viability, CellTiter-Fluor protease fluorescence, 24 h; Potency, µM (series often up to 56.7 µM), hits mostly cytotoxic; actives 0.49% (n = 400,000); AID 651635, 2014; also: nearly all actives have a fitted effect of over 40% in size
ATXN2 expr inh: Primary qHTS for Inhibitors of ATXN expression; HEK-293 ATXN2-luciferase reporter, luminescence, 24 h; Potency, µM (highest dose often 57 µM), hits mostly inhibitors; actives 0.72% (n = 360,000); also: nearly all actives have a fitted effect of over 55% in size
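ATXN2-luciferase reporter cells (luciferase flanked by upstream and downstream ATXN2 gene portions) were treated 24 h at 37 °C with compounds at up to 57 uM. SteadyGlo luminescence gave expression; GF-AFC fluorescence gave viability.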
GLP1R inv ag: qHTS of GLP-1 Receptor Inverse Agonists (Inhibition Mode) | Glucagon-like peptide 1 receptor (Homo sapiens), P43220 | HEK293 GLP-1R CRE-luciferase, luminescence, 24 h; GLP-1R form is constitutively active | Potency, µM (doses to about 38.3 µM), hits mostly inhibitors | actives 1.6% (n = 410,000) | AID 624417, 2012; also: nearly all actives have a fitted effect of over 55% in size
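HEK293 cells stably co-expressing constitutively active GLP-1R and a cAMP-responsive luciferase reporter were seeded in DMEM with 10% Nu serum, given compounds after 12 h, and incubated 24 h at 37 deg C. Luminescence was then read.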
TGFb confirm: qHTS for Inhibitors of TGF-b: Confirmation of Cherry Picks | shares compounds with TGFb inhibitor | HepG2 CAGA-GFP TGF-b reporter, GFP fluorescence, 18 h; cells stimulated with TGF-beta, 500 pg/mL | Potency, µM (titrated, usually from 46.1 µM), actives largely listed as inhibitors | actives 63% (n = 1,600) | AID 720534, 2013; also: nearly all actives have a fitted effect of over 65% in size
HepG2 tox-2: qHTS for Inhibitors of TGF-b: Cytotox Counterscreen for Cherry Picks. Potency, µM (top dose mostly 46.1 µM), actives largely listed as inhibitors. shares compounds with TGFb inhibitor. HepG2 CAGA-GFP viability, ATP luminescence, 18 h; cells stimulated with TGF-beta, 500 pg/mL. actives 27% (n = 1,600); also: nearly all actives have a fitted effect of over 70% in size
TGFb CCL64 inh: qHTS for Inhibitors of TGF-b: CCL64 Cells Orthogonal Assay for Cherry Picks | AID 720536, 2013 | actives 41% (n = 1,600) | shares compounds with TGFb inhibitor | CCL64 CAGA-GFP reporter, TGF-b stimulated, GFP fluorescence, 18 h | Potency, µM (titrated, usually from 46.1 µM), hits mostly inhibitors; also: nearly all actives have a fitted effect of over 65% in size
COP TGFb inh: qHTS for Inhibitors of TGF-b: Hit Validation in HepG2 Cells using COP promoter; AID 720537, 2013; shares compounds with TGFb inhibitor; actives 3% (n = 1,600); HepG2 COP-GFP TGF-b reporter, GFP fluorescence, 18 h; cells stimulated by added recombinant TGF-beta; Potency, µM (series often up to 46.1 µM), usual class: inhibitors; also: nearly all actives have a fitted effect of over 70% in size
A number is an active result; n = inactive; u = inconclusive; x = no result shown. Hits are enriched below; roughly 3.7% of the tested compounds scored in any of these assays. Calls follow the shape of the dose curve; as a rule, active = well fitted curve in the direction sought with a large enough effect; inconclusive = small, poorly fitted or top-dose-only effect, or another doubt; inactive = no such curve, though single readings can be large; an effect the other way counts as inactive or inconclusive.

SMILES | TGFb inhibitor | GLP1R ag | HepG2 tox-1 | S2 tox | ATXN2 expr inh | GLP1R inv ag | TGFb confirm | HepG2 tox-2 | TGFb CCL64 inh | COP TGFb inh
CC(C)(C)c1ccc(NC(=O)COC(=O)c2ccccc2OCC(=O)Nc2ccc(Br)cc2)cc1 | n | x | n | x | x | x | x | x | x | x
O=C(C[n+]1ccccc1)c1ccc(O)c(O)c1 | n | x | n | x | x | x | x | x | x | x
Cc1cc2nn(-c3ccc(Cl)cc3)nc2cc1N | 0.79µM | n | n | x | x | u | 6.5µM | 2.6µM | n | n
CN(C)S(=O)(=O)c1cccc2c1C(=O)c1ccccc1C2=O | n | n | n | n | n | n | x | x | x | x
C(=C\c1ccccc1)/CN1CCN(C(c2ccnc3ccccc23)c2nnnn2-c2ccc3c(c2)OCCO3)CC1 (stereo not drawn) | u | n | n | u | n | u | 15µM | n | u | n
Cc1cc(CNC(=O)c2cnn(-c3nccc(-c4ccc5c(c4)OCO5)n3)c2C2CC2)on1 | x | x | x | n | x | x | x | x | x | x
COc1ccc2c(c1)OC[C@H]1[C@H]2N2C(=O)CN(Cc3ccc(Cl)cc3)C(=O)[C@@]2(C)[C@H]1c1ccccc1 | 5µM | n | n | n | n | 11µM | u | n | n | n
COc1ccc2nc3cc(Cl)ccc3c(C#N)c2c1 | n | n | n | n | n | n | x | x | x | x
C=CCC[C@@H](Cc1ccc(F)cc1)C(=O)OC[C@@H](NC(=O)[C@@H](CC=C)CC(=O)N(CCO)Cc1ccccc1)c1ccccc1 | 11µM | n | n | u | u | u | 15µM | n | u | n
Cc1ccc(-c2csc(N(CCO)CCCn3c(C(F)(F)F)nc4cc(C(F)(F)F)ccc43)n2)cc1 | 7.1µM | n | n | u | n | u | 21µM | n | u | n
O=C(O)CCC1CCC(c2cc(F)ccc2F)(S(=O)(=O)c2ccc(Cl)cc2)CC1 (stereo not drawn) | x | x | x | x | n | x | x | x | x | x
Cc1ccccc1C(=O)N1CCN(c2ccc(NC(=O)CSc3ccc(Cl)cc3)cc2)CC1 | 4.5µM | n | n | n | u | 7.1µM | 4.1µM | u | u | n
CC(=O)Nc1ccc(N2C(=O)CC(Sc3nc4ccccc4s3)C2=O)cc1 (stereo not drawn) | n | n | n | n | x | n | x | x | x | x
OC1c2cc(Br)ccc2N=C2CCCCCN21 (stereo not drawn) | n | n | n | n | n | n | x | x | x | x
Cc1ccc(OC(C)C(=O)Nc2ccncc2)cc1C (stereo not drawn) | 10µM | n | n | n | u | n | u | u | n | n
Cc1ccc(C(=O)CSc2cc(C)nc(SCC(=O)c3ccccc3)n2)cc1 | u | n | n | u | n | u | u | n | n | n
COc1ccc(-c2cc(C)no2)cc1S(=O)(=O)N1CCN(c2ccccn2)CC1 | n | n | n | n | u | n | x | x | x | x
Cc1n[nH]c(=O)n1-c1ccc(OC(F)(F)F)cc1 | n | n | n | n | n | n | x | x | x | x
c1ccc(CCc2nnc3n2CCN(Cc2ccc4ccccc4n2)CC3)cc1 | x | x | x | n | x | x | x | x | x | x
O=c1[nH]c2ccccc2cc1-c1nnn(-c2ccc(Cl)c(Cl)c2)n1 | u | n | n | n | n | n | n | n | n | n
Cc1ccccc1/C=C/C(=O)c1ccc([N+](=O)[O-])o1 | 3.2µM | n | n | 13µM | 13µM | u | 3.3µM | 6.5µM | 4.1µM | u
COc1ccc(C(c2c(O)ccc3ccccc23)N2CCOCC2)c(OC)c1 (stereo not drawn) | 6.3µM | n | n | x | n | 10µM | u | 23µM | u | u
O=S(=O)(c1cccc(NC(=S)N2CCN(c3ccccc3F)CC2)c1)C(F)F | 7.1µM | n | n | n | x | u | 7.3µM | n | n | n
Nc1nn(S(=O)(=O)c2ccccc2)cc1-c1ccc([N+](=O)[O-])cc1 | u | n | n | n | n | n | 16µM | n | n | n
O=C(Nc1cccc(NC(=O)c2ccc([N+](=O)[O-])o2)c1)c1ccco1 | 4µM | n | 11µM | u | n | n | 6.5µM | u | 16µM | u
COC(=O)c1cccc(NS(=O)(=O)c2cccs2)c1C | n | n | n | n | n | n | x | x | x | x
CN(C)c1ccc(NC2=C(Cl)C(=O)c3ccccc3C2=O)cc1 | 5.6µM | n | 5.6µM | x | u | u | 5.2µM | 12µM | 13µM | u
CCN(c1ccccc1)S(=O)(=O)c1ccc(-c2cc(C)no2)s1 | u | x | n | x | x | u | x | x | x | x
CCOC(=O)c1sc(NC(=O)CCN2CCN(C)CC2)c(C(=O)OCC)c1C | n | n | n | x | n | n | x | x | x | x
CCN(Cc1nc2cc(Cl)ccc2c(=O)[nH]1)C(=O)COc1ccccc1Cc1ccccc1 | u | n | n | n | n | u | x | x | x | x
